Experimental data reported in PubChem BioAssay AID1211 (NMMLSC, 2008).
Active and inactive are the calls of the source. No rule for the calls is given here.

Molecular target: Estrogen receptor (Homo sapiens) (UniProt P03372)
Test: displacement of fluorescent estrogen from ERalpha – cell-based, Cos7 ERalpha-GFP, flow cytometry, primary screen (AID 1211);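 also: 0% = DMSO vehicle wells and 100% = no E2-Alexa633 signal left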
Conditions: fluorescent ligand competition, stronger effect = higher value

Chain of Estrogen receptor (Homo sapiens) (P03372 whole entry, looked up): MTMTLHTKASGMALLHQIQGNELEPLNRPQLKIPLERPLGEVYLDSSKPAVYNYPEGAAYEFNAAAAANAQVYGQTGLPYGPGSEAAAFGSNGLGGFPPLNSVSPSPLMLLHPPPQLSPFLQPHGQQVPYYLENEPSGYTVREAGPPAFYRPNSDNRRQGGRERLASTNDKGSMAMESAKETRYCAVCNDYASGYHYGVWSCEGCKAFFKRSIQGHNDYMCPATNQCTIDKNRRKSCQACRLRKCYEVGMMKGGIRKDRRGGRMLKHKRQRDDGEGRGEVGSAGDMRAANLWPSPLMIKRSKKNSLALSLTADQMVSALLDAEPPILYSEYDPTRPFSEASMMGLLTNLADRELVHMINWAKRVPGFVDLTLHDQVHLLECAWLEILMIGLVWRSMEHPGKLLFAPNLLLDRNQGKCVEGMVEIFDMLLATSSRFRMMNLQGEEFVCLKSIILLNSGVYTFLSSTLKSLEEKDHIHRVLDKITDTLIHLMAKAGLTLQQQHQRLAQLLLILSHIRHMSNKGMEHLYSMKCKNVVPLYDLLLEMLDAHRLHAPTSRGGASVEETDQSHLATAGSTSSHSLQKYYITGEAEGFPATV

SMILES	inhibition of ligand binding (at 10 µM)	inhibition of ligand binding (binding inhibition, at 0.1 µM) [%]
Clc1ccc(Sc2cc(N3CCOCC3)nc(-c3ccccc3)n2)cc1	41% (inactive)	25
Cc1ccc(S(=O)(=O)Cc2ccc(C(=O)N3CCN(Cc4ccccc4)CC3)o2)cc1	25% (inactive)	9
O=C(O)c1ccc2c(c1)C1C=CCC1C(c1cccc([N+](=O)[O-])c1)N2 (centres undefined)	72% (active)	
O=C(O)C1OC(Oc2c(-c3ccc(O)c(O)c3)oc3cc(O)cc(O)c3c2=O)C(O)C(O)C1O (centres undefined)	0% (inactive)	62
CCOC(=O)c1sc(NC(=O)c2ccc3ncsc3c2)nc1C	33% (inactive)	36
C=C1C2C[C@H](O)C(C)(C)[C@@]2(O)[C@H](O)C[C@]23C[C@@](C)(O)[C@H](CC[C@H]12)[C@H]3O (some centres undefined)	30% (inactive)	
Cc1ccccc1Nc1nnc(SCC(=O)NC(=O)NCc2ccco2)s1	63% (inactive)	50
CC(C)(C)OC(=O)N1CCN(c2ccc(NC(=O)Cn3nnc(-c4ccccc4)n3)cc2)CC1	37% (inactive)	24
COc1ccc(C2Nc3ccccc3C(=O)N2c2ccc(C)cc2)cc1Cn1cc([N+](=O)[O-])cn1 (centres undefined)	26% (inactive)	7
c1coc(C2Nc3ccccc3C3OCCC23)c1 (centres undefined)	41% (inactive)	
Oc1ccc(/C=C/c2nc(-c3ccccc3O)n(-c3ccccc3)n2)cc1	11% (inactive)	58
COc1ccc2c(c1)c1nc3ccccc3nc1n2CCCN1C(=O)c2ccccc2C1=O	46% (inactive)	33
Nc1ccc(N2CCN(C(=O)c3ccco3)CC2)cc1	28% (inactive)	33
Cc1ccccc1-n1nc(-c2ccc(N)cc2)cc1N	7% (inactive)	
COc1cc2c(cc1OC)C(Cc1ccc(O)cc1)NCC2 (centres undefined)	26% (inactive)	32
CCOC(=O)Cc1csc(NC(=O)Cc2cccs2)n1	28% (inactive)	12
Cc1oc(-c2ccc(Cl)cc2)cc1-c1nn2c(-c3ccoc3C)nnc2s1	68% (active)	34
Nc1ccc2nc(-c3cc(Cl)c(N)c(Cl)c3)[nH]c2c1	18% (inactive)	6
CCOc1cc2c(c([N+](=O)[O-])c1)NC(c1ccccc1)C1CC=CC21 (centres undefined)	12% (inactive)	
CCOc1ccccc1-c1nc(-c2ccc(NC(=O)c3ccc(Br)o3)cc2)no1	52% (inactive)	
CC(C)CN(Cc1c(O)ccc2c3c(c(=O)oc12)CCC3)CC(C)C	6% (inactive)	
Cc1sc2ncnc(NCc3ccco3)c2c1C	0% (inactive)	

SMILES	inhibition of ligand binding (at 10 µM)	inhibition of ligand binding (binding inhibition, at 0.1 µM) [%]
Cc1ccc(C(=O)N/N=C/c2ccc([N+](=O)[O-])s2)cc1	40% (active)	73
CCc1nc(N)nc(N)c1-c1ccc(Cl)cc1	26% (inactive)	25
COc1cccc(C(=O)NC2CCN(C(=O)N3c4ccccc4Sc4ccccc43)CC2)c1	60% (inactive)	13
CCc1ccc2nc(NC(=O)c3ccc4c(=O)[nH]c(CN5CCOCC5)nc4c3)sc2c1	32% (inactive)	9
Cc1nnc(N/N=C/c2ccc(O)c([N+](=O)[O-])c2)[nH]c1=O	32% (inactive)	20
COC(=O)c1ccc(CC(=O)c2c(C)cc(O)cc2O)o1	34% (inactive)	43
CC(=O)OC1CC(C)(C)N(OC(=O)c2ccc(N)cc2)C(C)(C)C1	6% (inactive)	7
Cc1ccc(S(=O)(=O)N2CCCCC2)cc1C(=O)Nc1ncn[nH]1	21% (inactive)	7
CCOC(=O)C1CCCN(C(=O)c2cc3ncc(Br)cn3n2)C1 (centres undefined)	3% (inactive)	41
Cn1c(-c2ccc3nc(N)sc3c2)nc2cc(N)ccc21	36% (inactive)	37
O=C1NC(c2ccc(Br)cc2)Nc2sc3c(c21)CCC3 (centres undefined)	29% (active)	69
CC1(C)Cc2c(sc3c4nnnn4c4nnnn4c23)CO1	12% (inactive)	21
O=C(Nc1ccc(O)cc1)C1CC=CCC1 (centres undefined)	6% (inactive)	9
Brc1cc2c(cc1C1Nc3ccccc3C3C=CCC31)OCO2 (centres undefined)	0% (inactive)	14
N#CC(C(=O)Nc1ccc(Cl)cc1)=C1Nc2ccccc2N1	48% (inactive)	21
COC(=O)c1ccc(CC(=O)c2ccc(O)cc2O)o1	32% (inactive)	9
O=C(O)C1Nc2c(O)cc(Cl)c([N+](=O)[O-])c2C2C=CCC12 (centres undefined)	50% (inactive)	20
COc1ccc(C(Nc2ccccn2)c2oc(CO)cc(=O)c2O)cc1 (centres undefined)	32% (inactive)	22
COc1cc(-c2nc3ccc4ccccc4c3c3c2CCC3)ccc1O	46% (active)	87
CS(=O)(=O)c1ccc2nc(NC(=O)CCC(=O)c3cccs3)sc2c1	33% (inactive)	14
CCOC(=O)N1CCN(S(=O)(=O)c2ccc(C(=O)Nc3nc4ccc(F)cc4s3)cc2)CC1	34% (inactive)	11
CCC(=O)Nc1ccc(C(=O)Cn2nc(C(=O)O)c3ccccc3c2=O)cc1	50% (inactive)	30

SMILES	inhibition of ligand binding (at 10 µM)	inhibition of ligand binding (binding inhibition, at 0.1 µM) [%]
COc1ccc(N=C2NC(=O)S/C2=C\c2ccc(N(C)C)cc2)cc1	39% (inactive)	8
CSc1nc2c(c(=O)[nH]1)C(c1cccs1)C1=C(CCCC1=O)N2 (centres undefined)	28% (inactive)	30
O=Cc1ccc2oc3nc4n(c(=O)c3c(=O)c2c1)CCCS4	40% (inactive)	15
O=C(COC(=O)CC1CCCC1)Nc1cc2c(cc1Cl)C(=O)c1ccccc1C2=O	37% (inactive)	24
Cc1nnc(SCC(=O)NC(=O)NCc2ccco2)n1Cc1ccccc1	8% (inactive)	12
CCCc1nnc2n1N=C(c1ccc(-c3cc(Cl)ccc3Cl)o1)CS2	47% (inactive)	27
O=c1cc(O)c2c(=O)n(-c3ccccc3)c3c(c2o1)CCCCCC3	31% (inactive)	1
Cc1cc(-c2ccccc2)nc2cc(C(N)=O)nn12	42% (inactive)	5
CCOc1ccc(CC2S/C(=N/c3ccccn3)NC2=O)cc1 (centres undefined)	8% (inactive)	2
CCOC(=O)c1c(C)oc2c1c(C=NC1CCS(=O)(=O)C1)c(O)c1ccccc12 (centres undefined)	29% (inactive)	43
N#Cc1c(NCCN)nc(NCc2ccccc2)c2c1CCN(Cc1ccccc1)C2	65% (inactive)	15
CCc1ccc2c(c1)[C@H]1OCC[C@H]1[C@@H](c1cccs1)N2	0% (inactive)	21
Cc1cc([N+](=O)[O-])c2c(c1C)C1C=CCC1C(c1ccccn1)N2 (centres undefined)	72% (active)	10
COc1cc(/C=C2\OC(=O)c3c(OC)cccc32)ccc1O	24% (inactive)	28
COC(=O)c1ccc(-c2n[nH]c(=O)c3ccccc23)cc1	0% (inactive)	16
Cc1ccc(-n2nnnc2SCC(=O)Nc2cccc(NC(=O)c3ccco3)c2)cc1C	46% (inactive)	7
C=CCn1c(SCC(=O)NC(=O)NCc2ccco2)nc2sc(CC)cc2c1=O	10% (inactive)	3
Cc1ccc(Cc2cncc(O)c2)cc1S(=O)(=O)O	36% (inactive)	20
O=S(=O)(/N=C(/Sc1ccccc1)c1ccccc1)c1ccccc1	0% (inactive)	24
O=C(Cc1ccccc1)Nc1ccc2oc(-c3cccnc3)nc2c1	32% (inactive)	44
O=C(Cn1c(=O)n(Cc2ccco2)c(=O)c2c3c(sc21)CCCCC3)Nc1ccccc1	51% (inactive)	39
COc1cc(-c2nc3ccc4ccccc4c3c3c2CCC3)cc(OC)c1O	0% (inactive)	30

SMILES	inhibition of ligand binding (at 10 µM)	inhibition of ligand binding (binding inhibition, at 0.1 µM) [%]
CCOc1ccccc1C1C(C#N)=C(N)Nc2onc(-c3ccccc3)c21 (centres undefined)	9% (inactive)	20
Cc1cc(C2(c3ccc(O)c(C)c3)OC(=O)c3ccccc32)ccc1O	49% (inactive)	11
O=C(c1cccc(F)c1)N1CCN(C(=O)c2cc3ncc(Br)cn3n2)CC1	35% (inactive)	50
COC(=O)C1=C(O)/C(=C\c2ccc(CNC(=O)C(=O)Nc3ccc(C)c(C)c3)o2)N=C1C	32% (inactive)	31
CC(=O)c1ccc2c(c1)C1C=CCC1C(C(=O)O)N2 (centres undefined)	42% (inactive)	39
CSc1ccc(S(=O)(=O)Nc2cccc(F)c2)cc1	45% (inactive)	54
CN1C(=O)CSc2ccc(NC(=O)N3CCC(N4CCCCC4)CC3)cc21	57% (inactive)	1
COc1ccc(C2Nc3ccccc3C(=O)N2c2ccc(Cl)cc2)cc1Cn1cc([N+](=O)[O-])cn1 (centres undefined)	29% (inactive)	49
CCc1cccc2c(C(=O)Cn3nnc(-c4ccc(OC)c(OC)c4)n3)c[nH]c12	10% (inactive)	24
O=C(Nc1nccs1)c1nc(-c2ccccc2)n(-c2ccccc2)n1	27% (inactive)	36
COc1cc(NC(=O)COc2ccc(-n3cnnn3)cc2)c(OC)cc1Cl	58% (inactive)	41
Nc1ncnc2c1ncn2C1CCC(CO)C(O)C1 (centres undefined)	0% (inactive)	10
COc1ccc(Cc2nnc(NC(=O)Cc3cccs3)s2)cc1	47% (inactive)	47
COc1cc2c(cc1O)C(Cc1ccc(O)cc1)NCC2 (centres undefined)	34% (inactive)	8
O=C1c2ccccc2C(=O)N1CCCc1nc2ccccc2c(=O)n1CCCn1ccnc1	36% (inactive)	23
CC(=O)N1c2ccc(Cl)cc2C2C=CCC2C1c1cccc2ccccc12 (centres undefined)	0% (inactive)	13
Cc1ccc(OCCN2CCN(CC(O)Cn3c4ccccc4c4ccccc43)CC2)cc1 (centres undefined)	37% (inactive)	33
Oc1c(Cl)cc(Cl)cc1Sc1cc(Cl)cc(Cl)c1O	37% (inactive)	28
O=C(COC(=O)CN1C(=O)c2ccccc2C1=O)Nc1ncc(Cl)cc1Cl	7% (inactive)	14
CCOC(=O)C1=C(O)/C(=C\c2ccc(CNC(=O)C(=O)Nc3ccccc3)o2)N=C1C	24% (inactive)	19
